Compound activity deposited in PubChem by several laboratories.
TPT1 inh = C. albicans TPT1 enzyme inhibition | recombinant caTPT1, FP RNA substrate dephosphorylation | inhibition, % at 5 µM | 300,000 compounds, 0.81% hits | AID 1962;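 active means inhibition above the mean of all tested compounds plus 3 SD, set per screening campaign, cut at about 24% in these data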;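 further: plate controls were DMSO alone for no effect and ferristatin control at 100 nM for full effect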
IDE inh = inhibits human insulin-degrading enzyme in HEK cells; P14735; FAbetaB cleavage, fluorescence polarization; inhibition, % at 5.59 µM; 320,000 compounds, 0.41% hits;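 active means percent inhibition above the average of all tested compounds plus 3 SD, set per screening campaign, cut at about 16% in these data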;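 further: IDE supplied by intact live HEK cells; FP after avidin binding of uncleaved biotin substrate so inhibition keeps polarization high; 0% = DMSO wells and 100% = 60 µM reference IDE inhibitor Ii1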
Target sequence (P14735 whole entry, looked up): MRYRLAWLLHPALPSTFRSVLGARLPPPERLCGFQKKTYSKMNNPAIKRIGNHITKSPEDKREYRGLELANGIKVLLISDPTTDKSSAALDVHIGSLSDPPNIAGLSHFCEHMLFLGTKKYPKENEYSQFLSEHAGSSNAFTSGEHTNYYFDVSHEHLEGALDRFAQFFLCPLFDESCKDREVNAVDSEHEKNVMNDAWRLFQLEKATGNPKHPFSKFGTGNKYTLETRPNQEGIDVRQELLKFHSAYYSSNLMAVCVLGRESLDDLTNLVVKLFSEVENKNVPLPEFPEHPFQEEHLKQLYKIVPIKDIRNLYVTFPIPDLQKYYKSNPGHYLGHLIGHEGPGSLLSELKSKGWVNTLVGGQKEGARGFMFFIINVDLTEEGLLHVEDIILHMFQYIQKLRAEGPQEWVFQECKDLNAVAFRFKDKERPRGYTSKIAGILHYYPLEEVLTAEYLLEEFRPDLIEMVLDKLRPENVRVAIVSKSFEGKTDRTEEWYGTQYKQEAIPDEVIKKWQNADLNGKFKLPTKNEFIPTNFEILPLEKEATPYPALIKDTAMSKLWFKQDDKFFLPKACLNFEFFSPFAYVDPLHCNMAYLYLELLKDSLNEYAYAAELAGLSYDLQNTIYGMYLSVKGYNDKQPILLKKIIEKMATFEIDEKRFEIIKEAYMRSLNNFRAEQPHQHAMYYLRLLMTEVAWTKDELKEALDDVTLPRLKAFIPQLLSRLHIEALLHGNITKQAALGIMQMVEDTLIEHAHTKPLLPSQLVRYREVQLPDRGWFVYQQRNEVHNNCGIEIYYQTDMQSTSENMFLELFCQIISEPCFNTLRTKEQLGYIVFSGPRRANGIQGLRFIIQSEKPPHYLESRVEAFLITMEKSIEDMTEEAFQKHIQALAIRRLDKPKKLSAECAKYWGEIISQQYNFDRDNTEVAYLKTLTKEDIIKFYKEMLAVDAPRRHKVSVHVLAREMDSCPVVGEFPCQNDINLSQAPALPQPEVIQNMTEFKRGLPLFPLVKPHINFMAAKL
CRFBP-R2 agonist = agonists of human CRF-binding protein/CRF-R2 receptor complex; HEK293 CRF-R2/CRF-BP, calcium dye fluorescence (FLIPR); percent of saturating CRF peptide response; activation, % at 13.2 µM; 350,000 compounds, 0.46% hits; AID 588473;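 active means activation of at least 50%, plus an integration ratio under a set limit after plate pattern correction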;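 further: plate controls were neutral control wells without compound for no effect and CRF at EC100 for full effect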
Myeloid diff MLP = myeloid differentiation induction. ER-HoxA9 myeloid progenitors, lysozyme-GFP differentiation, flow cytometry. calls only at 10 µM. 360,000 compounds, 1% hits. AID 624256;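 active means normalized GFP-positive differentiation at or above the plate's own cutoff, the solvent-only control mean plus 3 SD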;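 further: cells exposed to compound for four days before flow analysis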
CRFBP-R2 block = antagonists of CRF-binding protein/CRF-R2 receptor complex; HEK293 CRF-R2/CRF-BP, CRF-induced calcium fluorescence; inhibition, % at 11.8 µM; 350,000 compounds, 0.59% hits;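 active means inhibition of the ligand-induced calcium signal above about 50% at the single tested concentration, limit read from the data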
IDE act = activators of human insulin-degrading enzyme in cells; P14735; HEK cells, FAbeta-B cleavage, fluorescence polarization; 0% vehicle, 100% cell-free pure enzyme wells; activation, % at 5.96 µM; 340,000 compounds, 0.073% hits; AID 493087;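 active means activation above the mean of all tested compounds plus 3 SD, set per screening campaign, cut at about 17% in these data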
Starred values were filed as active, the others as inactive; i = inactive; u = inconclusive; x = no result given; + = active, no number. Rows were chosen to be rich in hits. Some 2.6% of all compounds tested hit in one or more screens of this group.

SMILES	TPT1 inh	IDE inh	CRFBP-R2 agonist	Myeloid diff MLP	CRFBP-R2 block	IDE act
CC(Sc1nnc(Nc2ccccc2)s1)C(=O)Nc1nc(-c2ccccc2)cs1 (centres undefined)	6	4	-1	+	-55	0
N#Cc1cc2c(=O)n3ccccc3nc2n(-c2ccccc2Cl)c1=O	4	-1	11	+	24	4
CCn1c(CCNC(=O)c2cccs2)nnc1SCC(=O)c1ccc(OC)cc1	2	3	1	i	21	2
COc1ccccc1OCC(=O)/C=C1/N(C)c2ccccc2C1(C)C	10	-1	-1	i	8	-1
Cc1ccc2ncc(S(=O)(=O)c3ccccc3)c(N3CCCCC3C)c2c1 (centres undefined)	-1	2	1	+	-6	7
Nc1nc(N)c2c(ccc3c2ccn3Cc2cccc([N+](=O)[O-])c2)n1	x	x	x	+	x	x
CCCCN(CC)CCCNC(=O)c1ccc(CS(=O)(=O)c2ccccc2C)o1	0	-1	1	i	27	-1
CC(C)(C)NS(=O)(=O)c1cnc(Cl)c(Cl)c1	0	5	2	i	-10	-5
Cc1ccccc1NC(=O)C1CCN(S(=O)(=O)c2cccc3nonc23)CC1	-1	2	-1	i	0	-3
NC1=NC(=O)/C(=C/c2ccc(Br)cc2)S1	-2	-4	0	i	10	-1
O=C(CN1CCOCC1)NCC12CC3CC(CC(C3)C1)C2	-3	3	1	+	3	0
c1ccc(N2CCN(Cc3nc4ccccc4[nH]3)CC2)nc1	4	-4	0	+	-1	0
Cc1ccc(-n2nnnc2SCC(=O)c2c(N)n(C3CC3)c(=O)[nH]c2=O)cc1	x	2	1	+	-11	-3
Cc1cc(O)c2c(c1O)C(=O)[C@]13C(=C2O)C(=O)[C@@H]2[C@@H](O)[C@H]1[C@@H]1[C@H](O)[C@H]3C(=O)C3=C(O)c4c(O)cc(C)c(O)c4C(=O)[C@]312	x	9	0	+	1	1
Cc1cccc(C(=O)NC(=S)Nc2ccccc2C(=O)O)c1	-3	9	-2	i	-10	6
O=c1c2ccccc2nc2ccc(NCc3ccco3)nn12	-12	-1	6	i	3	2
CCc1cccc(CC)c1NC(=O)c1cccc(NC(=O)c2ccccc2)c1	-2	0	-3	+	18	1
CCC(C)(C)NC(=O)C(c1ccc(OC)cc1)N(C(=O)CCC(=O)Nc1cc(C)on1)c1cc(OC)ccc1OC (centres undefined)	0	4	1	i	7	4
C/C(=N\NC(=O)c1ccc(Br)cc1)C1C(=O)c2ccccc2C1=O	4	1	14	i	55*	3
CN(C)S(=O)(=O)N1C(=O)c2ccccc2C1=O	-3	8	1	i	4	2
CCOC(=O)c1ccc2c(c1)n(CC)c(/C=C/N(C)c1ccccc1)[n+]2CC	1	-3	0	i	-16	2
O=C1NN(c2ccccc2)C(=O)/C1=C\c1cccn1-c1ccc(Cl)c([N+](=O)[O-])c1	-2	2	0	+	16	5
O=C(Cc1nc2ccccc2[nH]c1=O)c1ccccc1	x	x	30	+	-56	-13
CCCCNC(=O)CCn1c(=O)c2ccccc2n(Cc2ccccc2C)c1=O	1	3	-2	i	65*	4
O=C(c1cc([N+](=O)[O-])[nH]n1)N1CCSCC1	2	1	0	i	-3	-1
SMILES	TPT1 inh	IDE inh	CRFBP-R2 agonist	Myeloid diff MLP	CRFBP-R2 block	IDE act
NC(=O)[C@@H]1CCCN1Cc1nc(Cc2ccccc2Cl)no1	1	8	6	i	-4	3
O=[N+]([O-])c1cccc(COc2cccc(CN3CCCCC3)c2)c1	x	x	1	i	-10	7
Cc1ccnc(NC(=O)CCc2c[nH]c3ccccc23)c1	-1	-4	0	x	1	-1
Cn1c(SCc2nc(-c3ccc(Br)cc3)no2)nnc1-c1ccco1	2	9	1	i	8	-8
COc1ccc(-n2nc(C(=O)NCC(=O)NC(C)C)c3ccccc3c2=O)cc1	-3	3	-1	+	4	-5
Nc1ccc(-c2cnc[nH]2)cc1[N+](=O)[O-]	-1	-2	-1	i	-14	0
COC(=O)C1=C(C)N(Cc2ccccc2)C(=NCc2cccc(C(F)(F)F)c2)N[C@H]1c1cccc(F)c1	-1	-2	1	u	-19	24*
COC(=O)c1ccccc1-c1c2ccc(=N)cc-2oc2cc(N)ccc12	x	-3	176*	+	-92	39*
O=[N+]([O-])c1ccc(Cl)c(S(=O)(=O)N2CCCCCC2)c1	-1	6	1	i	0	3
Cc1ccc(/C(=N\S(=O)(=O)c2ccc(Br)cc2)Nc2ccccc2C)cc1	-4	5	1	i	-6	3
CC(C)(C)C(=O)NCCc1nc(-c2ccccc2)no1	2	1	0	i	-7	1
COCCNC(=S)N1CCc2cc(OC)c(OC)cc2C1COc1ccc(C(C)C)cc1 (centres undefined)	-2	-1	-2	i	50*	7
Cc1cccc2cc3c(nc12)SC(=NCC1CCCO1)N(Cc1ccco1)C3 (centres undefined)	5	3	1	i	-2	6
Nc1c(C(=O)CSc2nnnn2-c2ccccc2)c(=O)[nH]c(=O)n1C1CC1	x	-3	-1	i	19	1
CCOC(=O)c1cnc2c(C(=O)OC)cccc2c1NCc1ccco1	-3	-2	1	i	10	0
CCOC(=O)NC(O)C(=O)c1cccs1 (centres undefined)	0	5	0	i	65*	1
COc1ccc(CCC(=O)Nc2cc(S(C)(=O)=O)ccc2Cl)cc1	-4	1	x	i	x	5
O=C1/C(=C\c2ccc(O)c(O)c2)SC(=S)N1Cc1ccccc1	x	x	24	+	-38	-77
Cn1ccnc1SCC(=O)Nc1nc2c(F)c(F)c(F)cc2s1	1	2	0	i	6	2
CCOC(=O)c1cnc2c(C)cccc2c1NCc1ccco1	0	-2	1	+	-14	3
Cn1nc([N+](=O)[O-])nc1Oc1ccc(C(C)(C)C)cc1	2	3	-3	i	76*	-3
Cc1ccc(NC(=O)c2nc(S(=O)(=O)Cc3ccccc3)ncc2Cl)cc1	-1	2	1	u	44	0
C=C1C(=O)[C@]23C[C@H]1CC[C@H]2[C@]1(C)[C@@H](O)CC[C@@](C)(C(=O)O)[C@H]1C[C@@H]3O	x	x	x	+	x	x
COc1ccccc1NC(=O)CCSc1nnnn1C	-2	2	121*	i	-144	2
